From ChEMBL document CHEMBL3988442, “University of Dundee, Small-Polar-MMV Screening Library” (2021)
Out of some 48,000 compounds screened, about 13,000 (27%) showed an effect of 50% or more. This is one part of the list.

tested on: Wolbachia pipientis; experiment: Anti-Wolbachia Cell-Based Screen; format: functional; design: scale not given: in the data most compounds retested in dose-response had high values; conditions: 5 µM

| SMILES | Percent Effect [%] |
| --- | --- |
| COCCN1CCCCC12CC(=O)N(c1cccc(C#N)c1)C2.O=C(O)C(F)(F)F (stereo unspecified) | 96.19 |
| Cc1ccc(N2CC[C@H]3OCC[C@@]3(C(=O)N3CCCC3)C2)nn1 | 99.3 |
| COc1cnc(N2CCCC(c3ncc[nH]3)C2)nc1 (stereo unspecified) | -2.958 |
| Cn1cnc(S(=O)(=O)NCCCN2CCCCCC2=O)c1Cl | 103.8 |
| Cc1ccc(S(N)(=O)=O)cc1C(=O)NC1CCCN(C)C1 (stereo unspecified) | 108 |
| CN(C)c1cncc(C2CCN(C(=O)CO)CC2)n1 | -8.172 |
| CC(=O)N[C@@H]1C[C@H](Cc2ccccc2)O[C@H](c2ccc(C(=O)O)cc2)C1 | -2.466 |
| NC(=O)NC(=O)CN1CCN(CC2CC2)c2ccccc21 | -3.453 |
| CCN(CC)S(=O)(=O)CCNC(=O)N(C)C(C)c1ccccn1 (stereo unspecified) | -1.522 |
| COc1ccc(C[C@H]2CN(c3cc(OC)ncn3)CC[C@@H]2OC)cc1.O=C(O)C(F)(F)F | -9.694 |
| c1cc(-c2nc(CN3CCn4c(nnc4C4CC4)C3)cs2)cs1 | -6.477 |
| O=C(O)C(F)(F)F.O=C(O)C(F)(F)F.c1nc2n(c1CN1CCCCC1)CCN(C1CCOC1)CC2 (stereo unspecified) | 7.057 |
| CS(=O)(=O)NCCNC(=O)c1ccc(OCc2ccccc2)nc1 | 7.359 |
| CC(=O)Nc1ccc2c(c1)C1(CCOCC1)C(=O)N2c1ccsc1 | 7.168 |
| c1ccc(CN2CCN(C3CCOC4(CCOCC4)C3)CC2)nc1 (stereo unspecified) | 115.7 |
| COc1ccc(CNCC2CNc3ccnn3C2)cn1 (stereo unspecified) | 96.76 |
| CN1CCCC1CCn1ccnc1-c1ccc2ccccc2n1 (stereo unspecified) | -11.7 |
| CC(C)c1nnc2n1CCN(C(=O)c1ccc3c(c1)NC(=O)CO3)C2 | 2.374 |
| NC(=O)C1CN(C(=O)Nc2ccccc2N2CCCCCC2)CCO1 (stereo unspecified) | 3.966 |
| COc1cccc([S+]([O-])CC(=O)NCc2cc(F)cc(F)c2)c1 (stereo unspecified) | -14.98 |
| CN(C)C(=O)c1nc(CN2CC(c3ccccc3)CC2=O)no1 (stereo unspecified) | 7.307 |
| Cc1noc(C)c1CNCC1Cn2nncc2CO1.O=C(O)C(F)(F)F (stereo unspecified) | 106 |
| CCCOC(C)C(=O)N1CCC(O)(c2ccc3nc(C)ccc3c2)CC1 (stereo unspecified) | -16.84 |
| CC(=O)Nc1ccc(CN2CCc3[nH]cnc3C2c2nccn2C)cc1 (stereo unspecified) | 16.2 |
| OC(COCc1ccco1)CSc1nnc2ccccn12 (stereo unspecified) | -3.086 |
| Cc1c(-c2ccccc2)ncn1CC(c1cccnc1)N1CCOCC1 (stereo unspecified) | 2.3 |

| SMILES | Percent Effect [%] |
| --- | --- |
| Oc1cc(CCC2CCCCN2)cc(-c2ccncc2)c1 (stereo unspecified) | 23.52 |
| CCOC(=O)N1CCN(C(=O)C(C)n2ccnc2C(C)C)CC1 (stereo unspecified) | -18.05 |
| c1coc(-c2noc(CN3CCC(c4ccn[nH]4)CC3)n2)c1 | 3.524 |
| Cc1ccccc1-c1cc(NC(=O)Cn2ccccc2=O)n(C)n1 | -15.16 |
| CC(c1ccon1)N(C)C(=O)C1CCN(C(=O)C2CC2)CC1 (stereo unspecified) | 3.184 |
| CN1CCC(NC(=O)Nc2ccc(F)c(-n3cccc3)c2)C1=O (stereo unspecified) | 0.2161 |
| CNC(=O)COC(=O)c1cccc(-n2ccc(C(F)(F)F)n2)c1 | -11.26 |
| CC(CCN1CCOCC1)NC(=O)c1cccc(C(F)(F)F)c1F (stereo unspecified) | -6.149 |
| COc1ncccc1C(=O)N1CC(c2nc(-c3cccs3)no2)C1 | 5.63 |
| CCN(CC(F)(F)F)C(=O)C1CCCN(Cc2ccno2)C1 (stereo unspecified) | -5.798 |
| CC(C)n1ccnc1C1CCN(C(=O)c2ccc(SCCO)cc2)CC1 | -4.655 |
| CC(=O)N1CC(=O)N(c2ccccc2)CC12CCN(Cc1nccs1)C2.O=C(O)C(F)(F)F (stereo unspecified) | -14.31 |
| Cn1cccc1C(=O)N1CCCn2nc(CCC(=O)NC3CC3)cc2C1 | 139.6 |
| CCN1C[C@H]2C3(CCN(C(=O)NC(C)C)CC3)CC[C@@]2(C(=O)N(C)C)C1.O=C(O)C(F)(F)F | -2.762 |
| Cc1c(CN2CCc3nc4sccc4c(=O)n3CC2)cnn1C.Cl | 100.5 |
| CCn1nc(CC(C)C)cc1C(=O)N1CCC(n2cnnc2)CC1 | 19.79 |
| CC(Nc1nc2c(cnn2C)c(=O)[nH]1)c1ccccn1 (stereo unspecified) | -0.01009 |
| COCCCNC(=O)N1CCC(CNC(=O)c2cnn(C)c2)CC1 | 114 |
| O=c1[nH]c2c(c(=O)n1C1CCCCC1)CCC2Nc1ccccc1 (stereo unspecified) | -8.343 |
| CN(CCc1ccccc1)Cc1nc(-c2cnccn2)no1 | -27.95 |
| Cc1cncc(C(=O)N2CCNCC2C(=O)NCc2ccncc2)c1 (stereo unspecified) | -0.08971 |
| Cc1nc(-c2ccccc2)n(CC(=O)NC2CCCC2)n1 | 94.43 |
| O=c1[nH][nH]cc1-c1ccnc(NCCN2CCCCC2)n1 | 112.5 |
| COCC(=O)N1CCC2(COCc3cnc(-c4ccccc4)nc32)C1 (stereo unspecified) | -5.335 |
| O=C(N1CCCC1)N1CCn2c(Cn3cccn3)cnc2C1 | 0.9982 |
| COC(=O)CC(NC(=O)c1cccc(N2CCCC2=O)c1)c1cccs1 (stereo unspecified) | 6.294 |

| SMILES | Percent Effect [%] |
| --- | --- |
| CCNC(=O)C1(Cc2cc(-c3ccccc3)no2)CCCN(C)C1 (stereo unspecified) | 76.81 |
| CCN1CCN(C[C@@H]2CN(c3ncccc3Cl)C[C@@H]2CO)CC1 | -1.669 |
| Cc1cc(C(=O)NC2CCN(c3ncccc3C#N)CC2)on1 | 2.44 |
| CC(C)CCN1C2(CCN(C(=O)N(C)C)C2)c2ccccc2S1(=O)=O (stereo unspecified) | 108.8 |
| COCc1nc(C(=O)N2CCN(c3nccc(OC)n3)CC2)cs1 | -10.67 |
| CC(C)OC(=O)CC(NC(=O)CCn1cccn1)c1ccccc1 (stereo unspecified) | -19.71 |
| O=C(NCc1ccccc1)[C@H]1C[C@@H]2CN(S(=O)(=O)C3CC3)C[C@H]1O2 | 0.5177 |
| O=C(C1CC1)N1CCC2(CC1)CNCc1ccccc12 | 1.154 |
| O=C1C[C@H]2CC[C@@H](CN1)N2C(=O)Cc1ccsc1 | 116.9 |
| CNC(=O)c1ccc(CN(C(=O)c2scnc2C)C2CC2)cc1 | 4.078 |
| Cc1cnc(N2CC3(CCN(S(=O)(=O)C4CC4)C3)C2)nc1.O=C(O)C(F)(F)F | -3.978 |
| CCn1c2c(ccc1=O)CC(N)CC2 (stereo unspecified) | -10.57 |
| CCOCc1nc2c(c(N(C)Cc3nonc3C)n1)CCNCC2 | 2.534 |
| O=C(CNC(=O)c1cc(Cl)ccn1)Nc1nccs1 | -9.837 |
| O=c1c2sccc2ncn1Cc1cc(C2CC2)[nH]n1 | 88.09 |
| CCn1cc(S(=O)(=O)NCC(c2ccccc2)N2CCOCC2)c(C)n1 (stereo unspecified) | 72.63 |
| CCn1c(CN(C)C)nnc1C1CCN(Cc2ccccn2)CC1 | 2.831 |
| CCc1nnc2n1CC(CNCc1ccncc1)CC2 (stereo unspecified) | -8.895 |
| CS(=O)(=O)CC(=O)N1C[C@@H]2CN(Cc3ccoc3)CCO[C@@H]2C1 | -2.254 |
| CN(C)C1COC2(CCN(C(=O)c3cccc(Cl)c3)CC2)C1.O=C(O)C(F)(F)F (stereo unspecified) | -2.157 |
| CC1=C(CCN2CCCC(O)C2)C(C)(C)CCC1 (stereo unspecified) | -3.829 |
| Cc1nc(-c2ccccc2)cc2nn(CC(N)=O)c(=O)n12 | 117.5 |
| COc1ccc(CCN2CCCC(Cn3nc(C)nc3C)C2)cc1 (stereo unspecified) | 9.645 |
| O=C(Nc1cccc(CN2CCC(CO)CC2)c1)c1cc(Cl)c[nH]1 | 101.9 |
| Cc1nonc1NC(=O)CCn1cc(Br)ccc1=O | -2.489 |
| CN(C)CC(=O)N1CCc2ncnc(-c3ccoc3)c2CC1 | -8.225 |

| SMILES | Percent Effect [%] |
| --- | --- |
| CC(c1ccon1)N(C)C(=O)C1CCN(C(=O)C2CCC2)CC1 (stereo unspecified) | -1.254 |
| Cn1cc(CN(C(=O)C2COc3ccccc3C2)C2CC2)cn1 (stereo unspecified) | -27.95 |
| C[C@@H]1CN(C(=O)C2CCOCC2)C[C@]12CCN(c1cccnc1)C2=O.O=C(O)C(F)(F)F | -10.36 |
| CN1CCN(C(=O)[C@@H]2CN(C)C[C@]23COc2ccc(F)cc2C3=O)CC1 | 67.23 |
| CCC(C)NC(=O)CS(=O)(=O)Cc1cc(C)ccc1C (stereo unspecified) | -1.911 |
| CN(C)CCN(C)C(=O)c1cn(CC2CCCCC2)nn1 | 101.9 |
| Cc1cc(N2CCOC(C(F)(F)F)C2)nc(-c2ccccc2)n1 (stereo unspecified) | 4.501 |
| Cc1cnc(-c2nc(O)c3c(n2)CN(C(=O)C2CCOC2)CC3)cn1 (stereo unspecified) | 177.2 |
| Cc1nc(CN(C)Cc2nc(-c3ccncc3)no2)co1 | -11.37 |
| CCC[C@H]1CN(CCCO)C[C@@H]1NC(=O)Cn1cc(C)cn1 | -8.445 |
| CCCn1ncc2c(C(=O)Nc3n[nH]c(SC)n3)cc(C3CC3)nc21 | 6.515 |
| CN1CCCC(CNC(=O)N2CCN(Cc3ccon3)CC2)C1 (stereo unspecified) | -11.04 |
| CC(Cc1cn(CCc2nnn[nH]2)nn1)c1ccccc1 (stereo unspecified) | 103.4 |
| O=C(Cn1nnc(-c2ccc(F)cc2)n1)N1CCOCC(O)C1 (stereo unspecified) | -9.782 |
| COc1ccccc1-c1nnc([C@H]2CCN(C(=O)C3CC3)C2)o1 | -2.817 |
| Cc1ccc(NCc2cncc3c2CCN(C(=O)C2CC=CC2)C3)nn1.Cl | 36.84 |
| COCC(O)CNC(=O)c1coc(COc2ccc3sc(C)nc3c2)n1 (stereo unspecified) | -2.868 |
| CCCn1[nH]cc/c1=N\C(=O)CN1CCCC1Cn1cc(C)cn1 (stereo unspecified) | -13.34 |
| Cc1cnc(N2CCC3(CC2)CC(NC(=O)N(C)C)CO3)nc1 (stereo unspecified) | 3.12 |
| CN1CCC(N2CCC(c3ccccc3C(=O)O)C2)CC1 (stereo unspecified) | 13.56 |
| CC(C)C(=O)NC(Cc1cc(N(C)C)nc(C2CC2)n1)c1ccccc1 (stereo unspecified) | 86.08 |
| COc1c(CNCc2cccc(CN3CCOCC3)c2)c(C)nn1C | -5.316 |
| CCn1c(C2CCN(C(=O)CCc3cc(Cl)no3)CC2)nn(C)c1=O | 91.1 |
